# Data from PubChem BioAssay (NCI).
# This is part of a sample that, as a whole, favours compounds with a hit. Of some 83,000 tested, about 20% had one in any assay.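 Single-concentration screen, 48 h exposure, 96-well plates. Endpoint: percent growth. Below 10 = active.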 A number with no mark means an inactive call. Calls of active or inactive are those of the source.
# What was measured:
# Experiment in all cases: NCI-60 one-dose screen, 48 h (100 = growth as untreated, 0 = no growth, -100 = all killed)
# Settings in all cases: 10 µM unless noted
# [1] = test system: HCT-15 colon
# [2] = test system: HT29 colon
# [3] = test system: SNB-75 CNS
# [4] = test system: SNB-19 CNS
# [5] = test system: U251 CNS
# [6] = test system: PC-3 prostate
# [7] = test system: SK-MEL-5 melanoma
# [8] = test system: UACC-62 melanoma
# [9] = test system: SK-MEL-28 melanoma
# [10] = test system: SK-MEL-2 melanoma
# [11] = test system: EKVX NSCLC
# [12] = test system: SN12C renal
# [13] = test system: UO-31 renal
# [14] = test system: TK-10 renal
# [15] = test system: ACHN renal
# [16] = test system: CAKI-1 renal
# [17] = test system: A498 renal
# [18] = test system: CCRF-CEM leukemia
# [19] = test system: MOLT-4 leukemia
Structure (SMILES),growth [1],growth [2],growth [3],growth [4],growth [5],growth [6],growth [7],growth [8],growth [9],growth [10],growth [11],growth [12],growth [13],growth [14],growth [15],growth [16],growth [17],growth [18],growth [19]
CC(=O)Nc1ccc(-n2cnc3ccc(-c4ccc(O)cc4)cc32)cc1,52%,102%,56.5%,55.5%,37%,47.6%,54.6%,46.1%,44.3%,50.7%,54.8%,29.3%,46.2%,89.9%,24.7%,29.9%,92.8%,30.2%,11.3%
O=C(/C=C/Nc1ccc(Cl)cc1)c1ccc2c(c1)Nc1ccccc1S2,67.1%,28.7%,-24.4% (active),9.53% (active),31.5%,29.8%,71.3%,32%,65.9%,55.1%,55.8%,61.8%,36.1%,72%,30.7%,38.3%,108%,81.1%,66.2%
C/C(=N\N=C1/C(=O)Nc2ccc(Cl)cc21)c1ccc2c(c1)Nc1ccccc1S2,0.895% (active),-31.1% (active),8.6% (active),18.7%,-32.1% (active),-5.59% (active),-15.6% (active),13.5%,-48.9% (active),-13.6% (active),12.6%,-16.2% (active),18.2%,22.4%,-3.77% (active),6.63% (active),23.7%,9.58% (active),-1.18% (active)
CNC(=O)c1cc(Oc2ccc3nc(NC(=O)Nc4cccc(OC(F)(F)F)c4)sc3c2)ccn1,51.1%,25%,6.6% (active),-46.6% (active),2.42% (active),4.97% (active),53.7%,-4.81% (active),31.9%,-20.5% (active),42.8%,23.4%,14.5%,-33.7% (active),-2.02% (active),-8.87% (active),8.49% (active),52.9%,50.9%
CCN1C(=O)N(CC)C2NNC(Sc3c(C(=O)O)c4ccccc4n(C4CCCC4)c3=O)=NC21 (centres undefined),14.7%,0.444% (active),20.9%,38.8%,8.79% (active),36.3%,13.8%,47.4%,54.8%,27%,45.7%,34.3%,46.8%,80.1%,25.7%,27.5%,102%,24.8%,24.1%
O=C(/C=C/c1cccc(OCc2ccccc2)c1)c1nc2ccccc2[nH]1,-75.5% (active),-45.7% (active),66.8%,53.6%,-65.8% (active),25.9%,72.1%,56%,94.9%,100%,36.4%,59%,33.2%,62.8%,62.5%,66.1%,91.3%,10.2%,5.98% (active)
O=C(O)c1ccc(-c2ccc(/C=N/NC(=O)c3[nH]c4ccc(Br)cc4c3-c3ccccc3)o2)cc1,7.24% (active),34.5%,-8.96% (active),13%,1.17% (active),20.8%,-9.61% (active),18%,31.1%,-16.5% (active),22.3%,5.99% (active),24.5%,41.2%,32.5%,38.5%,98.5%,-0.481% (active),14.1%
CNC(=O)c1cccc(NC(=O)c2ccc3c(c2)nnn3/C(C#N)=C/c2ccccn2)c1,-31.3% (active),-84.4% (active),73%,71%,-12.4% (active),2.89% (active),-13.4% (active),-86.6% (active),-76.6% (active),-60.7% (active),-30.5% (active),-15.8% (active),-7.22% (active),-25.4% (active),-24.2% (active),25.7%,115%,-24.5% (active),-19.2% (active)
C=C1CC[C@@H]2[C@]3(C)COC(c4cn[nH]c4-c4ccc(OC)cc4)O[C@@H]3CC[C@@]2(C)[C@@H]1C/C=C1/C(=O)OCC1O (some centres undefined),-35.3% (active),-26.3% (active),-16.5% (active),18.5%,-76% (active),39.3%,-94.3% (active),-75.2% (active),-52.2% (active),-42.2% (active),-59.8% (active),-14.3% (active),-44.2% (active),5.62% (active),3.82% (active),-23.4% (active),50.2%,0.599% (active),8.3% (active)
COc1cc2oc(-c3cccc(C(=O)Nc4ccc(Cl)cc4)c3)cc(=O)c2c(OCCNC(=O)[C@@H](N)CCC(=O)O)c1OC,78%,50.6%,86.4%,93.6%,87.4%,79%,83.6%,100%,78.8%,104%,70.8%,61.6%,80.1%,114%,92.5%,68.9%,157%,75.6%,36.6%
Nc1cc2ccccc2c(=O)n1NC(=O)c1ccc(I)cc1,102%,101%,70%,95.6%,97.4%,100%,101%,93.2%,103%,102%,94.2%,107%,92%,115%,106%,83.6%,103%,97.8%,99.2%
COc1ccc(C(=O)/C=C/c2ccc(OCc3ccc(F)cc3)c(OC)c2)cc1OC,10.2%,10.7%,-15% (active),15.4%,10.1%,24%,17.8%,18.8%,46.8%,52.9%,59.9%,-1.58% (active),21.5%,39.6%,28.5%,32.6%,94.7%,7.26% (active),9.77% (active)
CSc1ccc(C(=O)Nc2ccc3nn(/C(C#N)=C/c4ccccn4)nc3c2)cc1,-70.1% (active),-88.6% (active),33.1%,-70.9% (active),-84.1% (active),-28% (active),-54.9% (active),-91.2% (active),-83.5% (active),-77.8% (active),-96.3% (active),-45.5% (active),-100% (active),-96.7% (active),-96% (active),-42.9% (active),56.8%,-33.8% (active),-24.9% (active)
Clc1cccc(Cl)c1/C=C/c1cc(/C=C/c2ccc(Br)cc2)c2ccccc2n1,101%,105%,95.9%,92.5%,101%,96.2%,104%,83.5%,104%,123%,89.8%,93.2%,70.2%,126%,100%,73.4%,142%,85%,84.8%
CC1=C(C(=O)OCc2ccccc2)C(c2c(O)cc(O)cc2O)n2c(nc3ccccc32)N1 (centres undefined),39%,38.7%,13%,59.7%,42.7%,49.2%,53%,14.7%,60.2%,58%,54.4%,74.8%,46.4%,87.9%,46.6%,39.4%,102%,38.1%,60.6%
COc1cccc(-c2c(C#N)c(-c3ccc(Cl)cc3)nc3n[nH]c(-c4ccc(Cl)cc4)c23)c1,9.74% (active),27.9%,56.3%,68.2%,48.5%,23.9%,30.9%,61.3%,73.6%,53.1%,33.9%,44.8%,35.2%,71.8%,56.2%,39.1%,100%,23.7%,2.7% (active)
